High-throughput results as filed in PubChem.
Pf apPOL block: Pf-apPOL DNA polymerase inhibition; Recombinant Pf-apPOL, molecular beacon fluorescence, 1.5 h; inhibition, % at 10 µM; 210,000 tested, 0.25% active; AID 1794808
mHTT-CaM PPI inh: mHTT-calmodulin interaction abrogation. P42858. AlphaScreen His-mHTT/GST-CaM binding, luminescence. inhibition, % at 15 µM. 190,000 tested, 3.6% active. AID 1671202;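 also: 0% = both proteins with DMSO and 100% = one protein alone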
Numbers without * were called inactive; x = not tested or not shown; ! = not confirmed by another sample. This excerpt belongs to a sample that is enriched for hits. Rule as the data show it: active = inhibition above about 50%; inactive = the rest.

SMILES	Pf apPOL block	mHTT-CaM PPI inh
O=C(CCc1cc2ccccc2[nH]c1=O)N1CCCCC1	-3	-7
Cc1ccc(C(=O)N2CCCC2c2ccccc2C)cc1 (stereo unspecified)	0	-9
COc1ccc(-n2nc(C(=O)NCC(=O)Nc3cccc(C)n3)c3ccccc3c2=O)cc1Cl	0	6
CN1CCCc2cc(C(=O)N3CCCCC3)sc21	0	6
COc1ccc(N=C2SC(C(=O)N3CCN(c4ccc(F)cc4)CC3)CC(=O)N2C)cc1 (stereo unspecified)	-8	51*
Cc1cccc(NC(c2ccc(Cl)cc2)c2ccc3cccnc3c2O)n1 (stereo unspecified)	-12	98*
CCOc1ccccc1C(=O)N1CCCC(C)(C(=O)NCc2ccc(OC)cc2)C1 (stereo unspecified)	-4	0
COc1cc2c(cc1OC)C(COc1cccc(C(F)(F)F)c1)N(C(=O)c1ccco1)CC2 (stereo unspecified)	-4	100*
COc1cc(C2C(C#N)=C(N)N(c3ccccc3)C3=C2C(=O)CCC3)cc(OC)c1OC (stereo unspecified)	-2	10
CC1CCN(C(=O)CSc2cn(Cc3ccc(Cl)cc3)c3ccccc23)CC1	-4	91*
CCn1c(SC)nnc1-c1nn(C)c2c1CN(C(=O)C1CC1)CC2	0	-2
CNCC(O)Cn1c2c(c3ccccc31)CCCC2 (stereo unspecified)	-12	14
COc1c(C(N)=NO)cc(C)c2c1CCC2	-30	x
O=C(Cc1cccs1)NCC12CC3CC(C1)CC(CNC(=O)Cc1cccs1)(C3)C2	-2	2
O=C(c1ccccc1Br)N1CCN(c2cccc(Cl)c2)CC1	3	64*!
COc1cc2[nH]c(=O)n(CCC(=O)NCc3ccc4c(c3)OCO4)c(=O)c2cc1OC	-3	-6
O=[N+]([O-])c1cccc(-c2csc(Nc3ccc(Oc4ccccc4)cc3)n2)c1	-9	14
Cc1cc(C)cc(NC(=O)c2ccc(SCCN3CCOCC3)nc2)c1	0	32
CC(=O)c1cccc(NC(=O)Cc2c(C)nc(SCc3cccc(Cl)c3)[nH]c2=O)c1	-5	51*
Brc1ccc2[nH]c3c(c2c1)CCCC3NCc1ccccc1 (stereo unspecified)	-1	100*
Oc1ccc(C2Oc3ccccc3C3CC(c4cccs4)=NN32)c(O)c1 (stereo unspecified)	9	64*
CCN(CC)Cc1c(O)ccc2c1OC(=Cc1ccc(OC)c(OC)c1OC)C2=O	-12	10
Cn1nc(C(=O)NCc2ccc3c(c2)OCO3)c2c1CCN(C(=O)Cc1cccs1)C2	-5	54*
Cc1ccccc1NC(=O)c1csc(-c2ccc(C)n2C)n1	-5	-6
COc1cccc2cc(C(=O)Nc3cc(C)ccn3)c(=O)oc12	-3	0
SMILES	Pf apPOL block	mHTT-CaM PPI inh
CCCc1cc(C2CCCN2C(=O)NC2(CC(=O)OCC)CCCCC2)no1 (stereo unspecified)	6	6
Clc1cccc(C2Nc3cccc4cccc(c34)N2)c1	x	82*
COc1ccc(C)cc1-n1cnc2cc(C(=O)NCC(OC)OC)ccc21	-2	5
CCNS(=O)(=O)c1cccnc1Nc1cccc(Br)c1	1	-22
Cc1noc(C)c1S(=O)(=O)N1CCC(C(C)C(=O)NCCN2CCCCCC2)CC1 (stereo unspecified)	0	-1
CCN1CCN(C2CCN(C(=O)Cc3ccc(OC)cc3)CC2)C1=O	-2	-5
CCc1nn2cc(-c3ccc(Cl)cc3)nc2s1	-8	-9
CC(C)(C)CC(C)(C)N=C1Nc2ccc(Cl)cc2N[C@]12C[C@H]1CCCC(=O)N3CC[C@@H](C2)[C@@H]13	-2	73*
Cc1cccc(C)c1-n1c(C)n[nH]c1=O	3	-4
C=CCNC(=O)Nc1nc2ccc(SC)cc2s1	-6	-7
CC(C)Sc1nc2c(c(=O)n1-c1ccc(Cl)cc1)SCC2	0	4
COCCCNC(=O)CC1CCN(C(=O)c2ccccc2Cl)CC1	-4	-10
COc1ccc(-n2nc(C(=O)NCC(=O)Nc3ncccc3C)c3ccccc3c2=O)cc1	1	6
O=C(O)Cc1c[nH]c2ccc(O)cc12	95*!	85*
CCc1ccc(NC(=O)N2CC(CC)Oc3ccccc32)cc1 (stereo unspecified)	-3	-11
CCOc1ccccc1CNC(=O)c1ccc2[nH]c3c(c2c1)CN(C(C)=O)CC3	-2	74*
CCN(CC)c1ccc(/C=C2\N=C(SC)SC2=O)cc1	-5	64*
CC(C)n1cnc2ccc(-c3noc(Cc4c[nH]c5ccccc45)n3)cc21	-4	100*
COCCNc1nc(SCc2ccccc2Cl)nc2ccccc12	-4	58*
Cc1nn(C)c(=O)c2noc(C=Cc3ccc(C(F)(F)F)cc3)c12	-7	x
CCCCOc1ccc(-c2[nH]ncc2Oc2ccccc2)c(O)c1	-10	93*
COc1ccc(NC(=O)CN2CCC(C(=O)NCc3cccnc3)CC2)c(OC)c1	-3	1
COc1ccccc1NC(=O)CN1CCC2(CC1)N=C(c1cccc(Cl)c1)C(=O)N2	2	97*
Cc1cccc(C2CCCN2C(=O)c2c(Cl)cnn2C)c1 (stereo unspecified)	-1	-8
O=C1NC(=O)/C(=C\c2ccc(-c3cccc(Cl)c3Cl)o2)N1	-2	25
SMILES	Pf apPOL block	mHTT-CaM PPI inh
COc1cc(C=C2SC(=S)N(CC(=O)O)C2=O)ccc1O	-12	27
CCOc1ccc(C(=O)N2CCC3(CC2)NC(=O)c2cc(F)ccc2N3C)cc1	2	1
CC(C)(C)OC(=O)N1CCC(CNS(=O)(=O)c2ccc3c(c2)OCCO3)CC1	63*!	x
O=C(c1ccc(F)cc1)N1CCCC(C(=O)N2CCC(Cc3ccccc3)CC2)C1 (stereo unspecified)	-1	-2
Cc1ccc(C(=O)N2CCC(CCNC(=O)c3ccccc3)CC2)cc1	0	5
COc1cccc(C(=O)Nc2c3c(nn2-c2ccc(C)cc2)CSC3)c1	-8	41
O=C(Nc1cccc(F)c1)OCCCN1CCC2(CCC(c3ccccc3)CC2)C1 (stereo unspecified)	-3	50*
N#Cc1cccc(C(=O)N2CCOc3ccccc32)c1	3	6
COc1ccc(N=Cc2ccc(Br)s2)cc1	3	6
Cc1cccc(NC2=C(N(C)C)C(=O)c3ccccc3C2=O)c1	-10	19
CCCNC(=O)N1CCc2cn(CCOC)c3cccc(c23)C1	-2	-6
COc1ccc(-c2nccc(C3CCCN(C(=O)c4cccs4)C3)n2)cc1 (stereo unspecified)	-5	11
COc1ccc(C(O)=C2C(=O)C(=O)N(c3nnc(C)s3)C2c2ccc(Cl)c(Cl)c2)cc1 (stereo unspecified)	1	100*
c1coc(C2Oc3ccccc3C3CC(c4cccs4)=NN32)c1 (stereo unspecified)	-9	92*
CC(C)Oc1ccc(CN2CCc3nc(Nc4ccc5c(c4)OCO5)ncc3C2)cc1	2	80*
Cc1ccccc1NC(=O)N1CCC2(CC1)Nc1cc(F)ccc1-n1cccc12	-5	35
O=CNC(c1ccccc1)c1cccc([N+](=O)[O-])c1 (stereo unspecified)	0	0
COc1cccc(/C=C2/SC(=Nc3ccccc3Cl)NC2=O)c1OC	-3	8
Cc1cc(Br)c(O)c(C2NC(C(=O)O)Cc3c2[nH]c2ccccc32)c1 (stereo unspecified)	-1	13
O=C(NC1CC2CC1N(C(=O)Nc1ccc3c(c1)CCC3)C2)c1ccccc1 (stereo unspecified)	-5	23
CCOc1ccccc1NC(=O)CNC(=O)c1nn(-c2ccc(OC)cc2)c(=O)c2ccccc12	0	3
